Data as given in PubChem BioAssay AID588492 (Sanford-Burnham Center for Chemical Genomics, 2011).
In all, about 360,000 compounds went through this assay and about 2,300 (0.64%) were called active. The full list was thinned out, with actives kept by preference. Unmarked numbers belong to inactive results.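 The calls were made as follows: active = compounds giving at least 50% protection of heart cells from peroxide-induced death in the single-dose screen, raw or plate-pattern-corrected value; inactive = the rest.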

Assay: cardioprotection against H2O2-induced cell death, primary screen, uHTS, H9c2 cells, ATPLite luminescence (AID 588492);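 also: 0% = DMSO wells with peroxide and 100% = DMSO wells without peroxide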
Settings: H9c2 cardiomyocytes, H2O2 injury protection, 2 h, at 20 µM, stronger effect = higher value

| SMILES | protection from H2O2 cell death |
| --- | --- |
| C=CC12CN(C)[C@@H]3C4CO[C@H](C[C@H]41)[C@]1(C(=O)Nc4ccccc41)[C@@H]32 (stereo not given in full) | 3.5% |
| Nc1ccc([N+](=O)[O-])cc1 | -1.6% |
| NC(=O)Cn1cc(C(=O)c2ccccc2F)c2ccccc21 | 8.7% |
| Cc1ccc2c(c1)=C/C(=C\c1c(O)[nH]c(=O)[nH]c1=O)C(=O)N=2 | 60.8% (active) |
| CC1C(=O)OC2CCN3CC=C(COC(=O)C(C)(O)C1(C)O)C23 (stereo not given) | 1.6% |
| Cc1cccc(OP(=O)(Oc2cccc(C)c2)OC(c2ccccc2)C(F)(F)F)c1 (stereo not given) | -8.9% |
| O=c1[nH]c(O)c(C=Nc2cc(F)cc(F)c2)c(=O)[nH]1 | 6.4% |
| Fc1ccc(C2N3CCCN23)cc1 (stereo not given) | 1.5% |
| COC(=O)C1=C(c2c(C)noc2C)C[C@@H]2CC[C@H]1N2C(=O)NCc1ccc2c(c1)OCO2 | -2.4% |
| CCN1C(=O)C(=Cc2c(C)n(CC(=O)NCC3CCCO3)c3ccccc23)C(=O)N(CC)C1=S (stereo not given) | -2.5% |
| CCn1cc(CN2CCCC(C(=O)c3cccc(C(F)(F)F)c3)C2)cn1 (stereo not given) | -6.7% |
| CCN1CCN(C(=O)Cc2coc3cc(C)cc(C)c23)CC1 | 5.6% |
| COc1ccccc1N=Nc1c(O)[nH]c(=S)[nH]c1=O | -6.6% |
| O=C1N=c2ccccc2=C/C1=C\c1c(O)[nH]c(=S)[nH]c1=O | 51.8% (active) |
| O=C(CCNS(=O)(=O)c1ccccc1)Nc1ccc(Cl)cc1C(=O)c1ccccc1 | -9.8% |
| CCCCCn1c(=O)c(C(=O)NCc2ccccn2)c(O)c2ccccc21 | 53.7% (active) |
| CCCCn1c(=O)c(C(=O)Nc2ccccc2Cl)c(O)c2ccccc21 | 28.7% |
| CCN1CCN(c2nc3c(c(=O)[nH]2)CCC3)CC1 | 63% (active) |
| O=C(NC(c1ccc(Cl)cc1)P(=O)(Oc1ccccc1)Oc1ccccc1)OCc1ccccc1 (stereo not given) | 7.3% |
| CCCCCn1c(=O)c(C(=O)NCc2ccccc2)c(O)c2ccccc21 | 46.9% |
